A number with no mark means an inactive call. Results filed as inconclusive are left out. Active and inactive are the calls of the source. Unless noted, calls follow the shape of the dose curve; as a rule, active = well fitted curve in the direction sought with a large enough effect in the repeat runs; inconclusive = weak or mixed curves; inactive = no such curve, though single readings can be large; an effect the other way counts as inactive or inconclusive.

For test [1], the target named is Thyrotropin-releasing hormone receptor (Homo sapiens) (UniProt P34981). Nature of the test: qHTS assay to identify small molecule agonists of the thyrotropin-releasing hormone receptor (TRHR) signaling pathway (AID 1346891; calls by dose curve; also: series mostly up to about 58 µM). The method, boiled down:
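Screening of agonists relied on calcium signalling in HEK293 cells expressing human TRHR: dye loading 2 h at 37 °C preceded compound addition and a 3-min fluorescence time course.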
(In qHTS, concentration-response curves come from the screen itself.)

Test [2] in a line: Human pregnane X receptor (PXR) small molecule agonists, qHTS cell viability counter screen (AID 1346977). Also: nearly all actives have a fitted effect of over 50% in size. The method, boiled down:
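Tox21 qHTS format; PXR-Luc HepG2, 2,000/well, charcoal-stripped FBS 5%. Cpd exposure 24hr. Read: CellTiter-Fluor fluorescence, multiplexed with luciferase.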

Test [3] is described as follows: Caspase-3/7 induction in HepG2 cells by small molecules, qHTS assay (AID 1346978). Also: nearly all actives have a fitted effect of over 15% in size. Put shortly:
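Caspase-3/7 induction was measured by Caspase-Glo 3/7 luminescence (30 min, room temperature) after a 17 hr compound exposure of wild-type HepG2 cells seeded at 2,000 per well and pre-incubated 5 hr.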

Test [4] is described as follows: Caspase-3/7 induction in CHO-K1 cells by small molecules, qHTS cell viability counter screen (AID 1346979). Also: nearly all actives have a fitted effect of over 35% in size. The method, boiled down: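 CellTiter-Fluor viability check, qHTS format: wild-type CHO-K1, 16hr compound treatment, 1hr reagent incubation, fluorescence read.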
The nature of test [5]: Caspase-3/7 induction in CHO-K1 cells by small molecules, qHTS assay (AID 1346980). Also: nearly all actives have a fitted effect of over 15% in size. The method, boiled down: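 Luminescent Caspase-Glo 3/7 read (30min, room temperature) quantified apoptosis induction. Cells were wild-type CHO-K1, treated with compound for 17hr at 37 C and 5% CO2.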
Test [6] in a line: Caspase-3/7 induction in HepG2 cells by small molecules, qHTS cell viability counter screen (AID 1346981). Also: series mostly up to about 92 µM; nearly all actives have a fitted effect of over 30% in size. Put shortly: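 In this quantitative HTS counter screen, compounds delivered in DMSO were left on unmodified HepG2 cells for 16 hr at 37 C. Viability was then determined fluorometrically with CellTiter-Fluor, in parallel with caspase-3/7 induction in the same wells.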
In test [7] the target is Nuclear receptor subfamily 1 group I member 2 (Homo sapiens) (UniProt O75469). The test is described as follows: Human pregnane X receptor (PXR) small molecule agonists, qHTS assay (AID 1346982). Also: nearly all actives have a fitted effect of over 35% in size. Also: potency is read from the fitted curve at half-maximal effect. The method, boiled down: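 Reporter HepG2 cells expressing PXR-Luc are cultured in charcoal-stripped FBS (5%), treated with compounds for 24 hr at 37 C, and assayed by ONE-Glo luminescence after 30 min at room temperature.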
Chain of Nuclear receptor subfamily 1 group I member 2 (Homo sapiens) (O75469 whole entry, looked up): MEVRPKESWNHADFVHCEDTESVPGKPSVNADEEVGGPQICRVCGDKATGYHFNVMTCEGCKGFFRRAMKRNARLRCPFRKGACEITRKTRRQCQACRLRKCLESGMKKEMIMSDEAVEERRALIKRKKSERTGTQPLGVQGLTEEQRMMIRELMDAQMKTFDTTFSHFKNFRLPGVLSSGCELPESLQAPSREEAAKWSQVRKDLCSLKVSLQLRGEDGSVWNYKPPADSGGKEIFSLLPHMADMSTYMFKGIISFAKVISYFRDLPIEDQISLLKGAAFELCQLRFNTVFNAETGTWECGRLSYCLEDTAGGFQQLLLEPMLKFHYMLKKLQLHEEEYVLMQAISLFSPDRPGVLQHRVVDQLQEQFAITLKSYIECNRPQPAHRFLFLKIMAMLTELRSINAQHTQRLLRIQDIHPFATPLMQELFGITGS

Test [8] addresses Cytochrome P450 2D6 (Homo sapiens) (UniProt P10635). Nature of the test: Cytochrome P450 Family 2 Subfamily D Member 6 (CYP2D6) small molecule antagonists: luciferase reporter qHTS assay (AID 1671196). Also: nearly all actives have a fitted effect of over 50% in size. Also: potency is read from the fitted curve at half-maximal effect. Put shortly: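 Test chemicals meet CYP2D6 plus proluciferin substrate (10 min, RT); NADPH regenerating solution then drives turnover for 1 h. Detection reagent halts the reaction; luminescence measured after 20 min.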
(In a reporter assay the amount or activity of a reporter protein is the signal.)

Test [9] addresses Cytochrome P450 2C19 (Homo sapiens) (UniProt P33261). Nature of the test: Cytochrome P450 Family 2 Subfamily C Member 19 (CYP2C19) small molecule antagonists: luciferase reporter qHTS assay (AID 1671197). Also: nearly all actives have a fitted effect of over 65% in size. Also: potency is read from the fitted curve at half-maximal effect. Put shortly: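 Light output is proportional to CYP2C19 activity: proluciferin substrate is converted to luciferin, then detected by a luciferin detection reagent that also stops the 1 h, 37C NADPH-driven reaction. Ketoconazole serves as positive control.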

The target in test [10] is Cytochrome P450 2C9 (Homo sapiens) (UniProt P11712). The test is described as follows: Cytochrome P450 Family 2 Subfamily C Member 9 (CYP2C9) small molecule antagonists: luciferase reporter qHTS assay (AID 1671198). Also: nearly all actives have a fitted effect of over 50% in size. Also: potency is read from the fitted curve at half-maximal effect. Put shortly: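 Enzyme-substrate mix preincubated with compound 10 min at room temperature; reaction started with NADPH regeneration solution, 1 h 37C. Luminescent luciferin product read after 20 min detection reagent.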
Chain of Cytochrome P450 2C9 (Homo sapiens) (P11712 whole entry, looked up): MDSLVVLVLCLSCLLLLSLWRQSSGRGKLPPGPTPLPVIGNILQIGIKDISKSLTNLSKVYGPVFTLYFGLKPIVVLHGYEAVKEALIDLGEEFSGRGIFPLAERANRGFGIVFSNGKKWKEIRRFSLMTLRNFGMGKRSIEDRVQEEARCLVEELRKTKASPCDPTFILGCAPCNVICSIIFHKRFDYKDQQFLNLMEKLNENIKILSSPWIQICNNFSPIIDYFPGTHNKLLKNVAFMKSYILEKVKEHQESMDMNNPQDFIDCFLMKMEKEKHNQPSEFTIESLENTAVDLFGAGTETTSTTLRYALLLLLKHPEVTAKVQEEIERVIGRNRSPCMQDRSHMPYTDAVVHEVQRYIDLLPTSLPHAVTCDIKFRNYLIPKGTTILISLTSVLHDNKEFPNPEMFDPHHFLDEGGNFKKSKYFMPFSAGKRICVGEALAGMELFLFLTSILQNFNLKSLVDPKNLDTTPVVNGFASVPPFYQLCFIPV

Test [11] concerns the target Cytochrome P450 1A2 (Homo sapiens) (UniProt P05177). Nature of the test: Cytochrome P450 Family 1 Subfamily A Member 2 (CYP1A2) small molecule antagonists: luciferase reporter qHTS assay (AID 1671199). Also: nearly all actives have a fitted effect of over 50% in size. Also: potency is read from the fitted curve at half-maximal effect. Put shortly:
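Steps: enzyme-substrate mix dispensed; test compounds and furafylline control pinned in; 10 min room temperature; NADPH regeneration solution added, 1 h; reaction stopped with luciferin detection reagent; luminescence read after 20 min.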

Test [12] has as its target Voltage-gated inwardly rectifying potassium channel KCNH2 (Homo sapiens) (UniProt Q12809). Nature of the test: Human Ether-a-go-go-Related Gene (hERG) channel small molecule antagonists: fluorescence cell-based qHTS assay (AID 1671200). Put shortly: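 Kinetic two-minute fluorescence traces, sampled at 1 s, were collected following thallium stimulus of U2OS cells (1000 per well) that had been cultured overnight at 37 C and loaded with FluxOR II.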

Test [13] deals with Cytochrome P450 3A4 (Homo sapiens) (UniProt P08684). Nature of the test: Cytochrome P450 Family 3 Subfamily A Member 4 (CYP3A4) small molecule antagonists: luciferase reporter qHTS assay (AID 1671201). Put shortly:
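Proluciferin-to-luciferin conversion by CYP3A4, NADPH-regenerated, 1 h RT; luminescence read as RLU. Ketoconazole as control.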

Test [14] addresses Nuclear receptor subfamily 1 group I member 2 (Rattus norvegicus) (UniProt Q9R1A7). The test is described as follows: Rat pregnane X receptor (rPXR) activation by small molecules, qHTS assay (AID 1346983). Also: nearly all actives have a fitted effect of over 20% in size. The note with it: rPXR luciferase reporter cells, One-Glo luminescence, 24 h; max activation: active compounds read high. The method, boiled down: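 Luminescent readout (One-Glo luciferase, 30 min room temperature) followed 24 hr compound treatment at 37 C of rPXR cells plated 2,000 per well and preincubated 5hr; qHTS format with compounds delivered in DMSO.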

Test [15] deals with Nuclear receptor subfamily 1 group I member 2 (Homo sapiens) (UniProt O75469). The test is described as follows: CYP3A4 induction through human pregnane X receptor (PXR) by small molecules, qHTS assay (AID 1346984). Also: nearly all actives have a fitted effect of over 40% in size. The method, boiled down:
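Induction measured in HepG2-based DPX-2 cells co-expressing human PXR and a CYP3A4 promoter-driven luciferase. After a 24-hour compound exposure, cells received CYP3A4 luciferin substrate at 3uM final for 3 hours, and light output was then recorded.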

For test [16] the target is unchanged. The test is described as follows: Human pregnane X receptor (PXR) activation by small molecules, qHTS assay (AID 1346985). Also: nearly all actives have a fitted effect of over 40% in size. The method, boiled down:
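DPX-2 cells (HepG2 co-transfected with a PXR response element and a CYP3A4-promoter luciferase construct) were seeded at 2,000 per well, rested 5 hr at 37C, then exposed to DMSO-dissolved compounds for 24 hr. Activation was read as luciferase luminescence.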
% is scaled to controls: 0 for no effect and ±100 for the full control effect.

Chain of Cytochrome P450 2D6 (Homo sapiens) (P10635 whole entry, looked up): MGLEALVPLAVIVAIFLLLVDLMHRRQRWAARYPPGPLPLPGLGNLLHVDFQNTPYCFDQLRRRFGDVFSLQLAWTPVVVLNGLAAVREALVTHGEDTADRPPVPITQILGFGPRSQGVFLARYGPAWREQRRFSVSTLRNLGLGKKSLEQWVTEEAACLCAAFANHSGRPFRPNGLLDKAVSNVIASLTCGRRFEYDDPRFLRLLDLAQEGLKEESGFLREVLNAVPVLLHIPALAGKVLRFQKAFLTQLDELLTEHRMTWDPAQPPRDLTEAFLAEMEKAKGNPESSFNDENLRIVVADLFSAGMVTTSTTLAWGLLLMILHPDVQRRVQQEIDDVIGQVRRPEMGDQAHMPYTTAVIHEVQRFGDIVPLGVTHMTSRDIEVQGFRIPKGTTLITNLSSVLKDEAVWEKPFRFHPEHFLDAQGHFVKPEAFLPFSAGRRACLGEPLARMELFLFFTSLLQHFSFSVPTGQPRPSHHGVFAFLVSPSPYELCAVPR
Chain of Thyrotropin-releasing hormone receptor (Homo sapiens) (P34981 whole entry, looked up): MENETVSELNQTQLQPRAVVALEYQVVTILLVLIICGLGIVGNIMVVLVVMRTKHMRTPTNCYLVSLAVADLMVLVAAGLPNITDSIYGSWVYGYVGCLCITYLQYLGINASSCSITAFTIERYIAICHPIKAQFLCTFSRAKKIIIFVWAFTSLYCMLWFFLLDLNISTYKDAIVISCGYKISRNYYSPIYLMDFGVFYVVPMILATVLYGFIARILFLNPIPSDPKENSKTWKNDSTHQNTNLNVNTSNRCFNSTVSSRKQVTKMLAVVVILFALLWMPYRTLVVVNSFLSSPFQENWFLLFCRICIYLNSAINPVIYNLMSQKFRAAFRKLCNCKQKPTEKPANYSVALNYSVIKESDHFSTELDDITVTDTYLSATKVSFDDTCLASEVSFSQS
Chain of Cytochrome P450 1A2 (Homo sapiens) (P05177 whole entry, looked up): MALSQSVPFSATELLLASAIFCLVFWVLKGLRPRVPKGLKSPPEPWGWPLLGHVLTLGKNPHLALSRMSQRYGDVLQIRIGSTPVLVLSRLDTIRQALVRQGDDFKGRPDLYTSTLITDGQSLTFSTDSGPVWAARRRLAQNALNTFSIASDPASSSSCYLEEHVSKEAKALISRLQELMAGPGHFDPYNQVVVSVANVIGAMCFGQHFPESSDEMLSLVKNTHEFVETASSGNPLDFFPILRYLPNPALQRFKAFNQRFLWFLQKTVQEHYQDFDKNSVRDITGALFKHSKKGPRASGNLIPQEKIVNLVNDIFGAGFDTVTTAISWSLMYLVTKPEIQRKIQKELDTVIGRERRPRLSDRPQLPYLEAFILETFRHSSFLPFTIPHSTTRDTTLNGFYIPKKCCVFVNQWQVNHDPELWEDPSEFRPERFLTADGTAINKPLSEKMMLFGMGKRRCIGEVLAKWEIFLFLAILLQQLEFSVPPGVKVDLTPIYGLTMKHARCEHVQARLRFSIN
Chain of Cytochrome P450 2C19 (Homo sapiens) (P33261 whole entry, looked up): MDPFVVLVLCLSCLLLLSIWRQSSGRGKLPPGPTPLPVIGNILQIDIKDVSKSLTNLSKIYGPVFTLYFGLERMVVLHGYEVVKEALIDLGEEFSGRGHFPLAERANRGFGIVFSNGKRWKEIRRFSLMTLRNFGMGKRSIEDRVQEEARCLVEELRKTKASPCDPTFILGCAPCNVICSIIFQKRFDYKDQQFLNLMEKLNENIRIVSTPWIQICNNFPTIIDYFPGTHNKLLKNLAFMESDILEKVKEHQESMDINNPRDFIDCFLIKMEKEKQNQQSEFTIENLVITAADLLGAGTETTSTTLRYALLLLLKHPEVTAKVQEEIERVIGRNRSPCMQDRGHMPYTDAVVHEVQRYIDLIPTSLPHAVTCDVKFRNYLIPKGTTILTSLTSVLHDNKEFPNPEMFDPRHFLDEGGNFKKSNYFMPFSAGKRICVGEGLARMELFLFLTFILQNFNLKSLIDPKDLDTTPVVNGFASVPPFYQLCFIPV
Chain of Voltage-gated inwardly rectifying potassium channel KCNH2 (Homo sapiens) (Q12809 whole entry, looked up): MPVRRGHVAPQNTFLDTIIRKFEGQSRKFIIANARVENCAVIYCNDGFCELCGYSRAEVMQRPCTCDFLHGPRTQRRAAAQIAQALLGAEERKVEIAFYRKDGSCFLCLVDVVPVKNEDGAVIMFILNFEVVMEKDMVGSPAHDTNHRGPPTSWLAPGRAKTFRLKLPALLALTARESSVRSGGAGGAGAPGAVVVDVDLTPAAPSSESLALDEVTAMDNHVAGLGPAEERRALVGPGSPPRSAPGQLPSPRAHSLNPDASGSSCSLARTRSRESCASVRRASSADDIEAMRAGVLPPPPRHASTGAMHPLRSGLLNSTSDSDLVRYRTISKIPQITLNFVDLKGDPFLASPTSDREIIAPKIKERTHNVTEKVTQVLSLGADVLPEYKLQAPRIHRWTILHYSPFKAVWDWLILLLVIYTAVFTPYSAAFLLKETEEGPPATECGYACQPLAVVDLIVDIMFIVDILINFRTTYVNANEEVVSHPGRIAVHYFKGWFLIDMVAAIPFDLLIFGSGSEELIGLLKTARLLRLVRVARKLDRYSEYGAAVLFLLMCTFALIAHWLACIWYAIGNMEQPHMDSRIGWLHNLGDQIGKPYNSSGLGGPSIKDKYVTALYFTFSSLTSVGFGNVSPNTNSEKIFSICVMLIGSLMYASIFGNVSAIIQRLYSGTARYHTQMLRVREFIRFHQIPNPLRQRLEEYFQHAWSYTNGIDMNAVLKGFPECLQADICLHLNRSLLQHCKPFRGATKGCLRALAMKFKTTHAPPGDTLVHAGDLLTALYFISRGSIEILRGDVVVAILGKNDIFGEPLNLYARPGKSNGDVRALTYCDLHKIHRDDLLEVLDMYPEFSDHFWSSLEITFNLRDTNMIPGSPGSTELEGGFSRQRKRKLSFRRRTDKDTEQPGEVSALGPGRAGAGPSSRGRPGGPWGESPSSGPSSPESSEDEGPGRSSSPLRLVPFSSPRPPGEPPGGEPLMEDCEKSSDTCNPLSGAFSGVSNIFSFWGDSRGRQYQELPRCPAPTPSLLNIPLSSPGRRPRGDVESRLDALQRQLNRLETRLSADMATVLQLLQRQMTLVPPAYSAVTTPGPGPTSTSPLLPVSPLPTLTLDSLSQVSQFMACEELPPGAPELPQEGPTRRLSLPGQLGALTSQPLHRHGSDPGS
Chain of Cytochrome P450 3A4 (Homo sapiens) (P08684 whole entry, looked up): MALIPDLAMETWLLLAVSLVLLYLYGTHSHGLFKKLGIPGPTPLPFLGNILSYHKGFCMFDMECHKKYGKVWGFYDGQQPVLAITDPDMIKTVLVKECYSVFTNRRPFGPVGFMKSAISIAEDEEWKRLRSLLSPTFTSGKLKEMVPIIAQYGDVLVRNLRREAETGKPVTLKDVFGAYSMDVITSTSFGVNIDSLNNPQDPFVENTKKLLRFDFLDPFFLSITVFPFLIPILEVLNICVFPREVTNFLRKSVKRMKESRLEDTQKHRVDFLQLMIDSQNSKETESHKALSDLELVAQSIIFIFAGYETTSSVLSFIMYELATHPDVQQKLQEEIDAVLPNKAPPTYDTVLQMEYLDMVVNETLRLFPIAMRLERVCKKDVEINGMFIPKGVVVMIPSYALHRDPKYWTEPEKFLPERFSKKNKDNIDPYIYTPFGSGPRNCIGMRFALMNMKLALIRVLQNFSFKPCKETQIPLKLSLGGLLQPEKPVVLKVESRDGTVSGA
Chain of Nuclear receptor subfamily 1 group I member 2 (Rattus norvegicus) (Q9R1A7 whole entry, looked up): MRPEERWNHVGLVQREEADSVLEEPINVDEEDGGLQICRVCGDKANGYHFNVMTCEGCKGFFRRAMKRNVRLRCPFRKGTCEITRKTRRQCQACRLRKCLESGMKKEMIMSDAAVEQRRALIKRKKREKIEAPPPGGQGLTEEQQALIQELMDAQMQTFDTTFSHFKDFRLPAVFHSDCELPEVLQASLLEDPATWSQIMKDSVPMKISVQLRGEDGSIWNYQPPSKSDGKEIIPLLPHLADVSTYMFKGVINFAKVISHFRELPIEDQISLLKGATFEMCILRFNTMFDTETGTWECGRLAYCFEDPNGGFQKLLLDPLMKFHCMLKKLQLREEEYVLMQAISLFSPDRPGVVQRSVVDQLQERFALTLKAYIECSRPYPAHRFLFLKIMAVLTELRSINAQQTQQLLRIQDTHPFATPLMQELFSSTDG

In the case of `Nc1ccc(F)cc1`, the call in [1] and in test [5] was inactive. Further, the Potency entry in test [2], in test [3], in [4], in test [6], in test [7] and in test [8] was “inactive” throughout. The Potency result in test [9], in test [10], in [11], in test [12] and in test [13] was “inactive” throughout.

As for `Cc1ccccc1S(N)(=O)=O`, the compound was classed as inactive in test [1] and in [5]. Further, the Potency entry in test [2], in test [3], in test [4], in test [6], in [7] and in test [8] was “inactive” throughout. For the same compound, the Potency entry in test [9] and in [10] was “inactive” throughout.

Take `CC(C)(C)C(O)/C=C/c1ccc2c(c1)OCO2` (stereo not given): the call in test [1] and in test [5] was inactive. Further, the Potency result in test [2], in test [3], in [4], in [6] and in test [12] was “inactive” throughout. Besides, the Potency is 29.8 µM (active) in test [7]; 27.5 µM (active) in test [8]; 3.89 µM (active) in test [9]; 3.89 µM (active) in test [10]; 5.75 µM (active) in test [11].

In the case of `CC(C)C(O)C(C)(C)CO` (stereo not given), the outcome in [1] and in test [5] was inactive. Besides, the Potency result in test [2], in test [3], in [4], in test [6], in [7] and in test [12] was “inactive” each time. In addition, the Potency was 32.7 µM (active) in [8], 41.2 µM (active) in [9], 65.3 µM (active) in test [10] and 65.3 µM (active) in test [11].

`CCCCC(CC)COS(=O)(=O)O` (stereo not given): the compound was classed as inactive in test [1] and in test [5]. The Potency result in [2], in test [3], in [4], in test [6], in test [7] and in test [15] was “inactive” throughout. The Potency entry in [16], in test [9] and in [11] was “inactive” throughout. Moreover, the max activation in test [14] is -1.14%.

Consider `ClC1=C(Cl)C1(Cl)Cl`, for which the call in test [1] and in [5] was inactive. Also, the Potency result in test [2], in test [3], in [4], in [6], in [7] and in [8] was “inactive” each time. Also, the Potency result in test [9], in test [10], in [11], in test [12] and in [13] was “inactive” in each case.

Turning to `C[C@@H]1C[C@H]2[C@@H]3CCC4=CC(=O)C=C[C@]4(C)[C@@]3(F)[C@@H](O)C[C@]2(C)[C@@]1(O)C(=O)COP(=O)(O)O`, the result in test [1] and in [5] was inactive. Further, the Potency entry in test [2], in [3], in test [4], in [6], in test [7] and in test [8] was “inactive” each time. Besides, the Potency result in test [9], in test [10], in [11] and in [12] was “inactive” throughout.

With `Cc1c[nH]c2ccccc12`, the compound was called inactive in [1] and in test [5]. The Potency result in test [2], in [3], in test [4], in test [6], in test [7] and in [15] was “inactive” each time. For the same compound, the Potency entry in test [16], in test [8], in test [9], in test [10], in test [12] and in [13] was “inactive” in each case. Besides, in test [14], the max activation was -6.59%. In addition, the Potency in test [11] is 14.4 µM (active).
